Experimental data from PubChem BioAssay.
Several values for one entry are separate records, joined by “and”; a condition that tells them apart may be missing. Equal entries are not always repeated. Where a structure was tested more than once in an assay, its records may differ in their call. Activity calls are given as the source filed them.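 Rule for the calls, unless noted: active = compounds that lower viability of the colon cancer cells in the luminescence readout, with no numeric limit stated; inactive = the rest.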

Legend:
[1] = polyglutamine-triggered caspase-3 activation inhibitors, cell-based (AID 1583); details: polyglutamine-induced caspase-3 activation, cell assay; stronger effect = higher value;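 tested at 10 µM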
[2] = stimulators of nuclear beta-catenin in C2C12, primary screen, imaging, WNT3A-conditioned medium, mouse C2C12, NPC library (AID 1117326; in the data active = nuclear beta-catenin stimulation mostly above about 4.2%, no sharp cut-off; inactive = mostly below about 10%); details: stronger effect = higher value
[3] = stimulators of insulin release from INS-1E, primary screen, cell-based, 5 mM glucose, NPC library (AID 1117329;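 active = compound raises insulin release from rat beta cells at 5 mM glucose, no numeric limit stated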); details: rat INS-1E insulin secretion, at 10 µM, stronger effect = higher value
[4] = growth inhibition of GSK3B-pretreated HCT116 cells – cell-based, CellTiter-Glo, 0.2 to 20 µM (AID 1117336;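 active = compounds lowering colon cancer cell viability after pretreatment blocking the GSK3B kinase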); details: HCT116 viability after GSK3B inhibitor, at 20 µM, stronger effect = higher value
[5] = inhibition of endothelial tube formation, primary screen, imaging, VEGF stimulated, CD31 staining, tube area, NPC library (AID 1117340;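 active = compound that reduces growth-factor-driven endothelial tube area in a mixed cell culture, no cutoff stated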); details: VEGF-stimulated ADSC/ECFC co-culture, at 10 µM, stronger effect = higher value
[6] = glucagon-like peptide 1 release enhancers, primary assay, NCI-H716 cell line, NPC library (AID 1117341;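 active = compound raises GLP1 secretion from the human gut endocrine cells, with no numeric limit stated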); details: NCI-H716 cells, at 10 µM, stronger effect = higher value
[7] = HCT116 colon cancer cell growth inhibition, primary screen, CellTiter-Glo luminescence, NPC library (AID 1117342;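 active = compounds that lower survival of HCT116 colon cancer cells in the luminescence readout, no numeric limit stated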); details: at 20 µM (top of the series)
[8] = CellTiter-Glo luminescent readout of SW480 viability loss, NPC library primary (AID 1117343); details: CellTiter-Glo luminescence; at 20 µM (top of the series)
[9] = decreased DLD-1 cellular survival, CellTiter-Glo luminescent readout, NPC compound collection, primary HTS (AID 1117346;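 active = compounds that lower survival of DLD-1 colon cancer cells in the luminescence readout, no cutoff given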); details: DLD-1 viability, CellTiter-Glo luminescence; at 20 µM (top of the series)
[10] = target: 6-phosphogluconate dehydrogenase, decarboxylating (Homo sapiens) (UniProt P52209); experiment: 6PGD enzyme inhibitors, primary screen, biochemical, human, recombinant enzyme, NADPH absorbance (AID 1159550;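 active = at least 20% inhibition of 6-phosphogluconate dehydrogenase activity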); details: recombinant 6PGD, NADPH absorbance 341 nm; at 10 µM; stronger effect = higher value
[11] = differential killing of epithelial or mesenchymal cells, primary screen, imaging, PC-3E GFP, TEM4-18 mCherry, co-culture (AID 1345086;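 active = compounds killing one labelled cell type while sparing the other, by normalised counts and ratio limits, not self-fluorescent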;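 for all read-outs here: cells exposed to compound for 72 h before imaging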;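 for red/green cell ratio (normalised): normalised mesenchymal count divided by normalised epithelial count so high means epithelial killing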); details: imaging cell counts, at 1 µM; for red/green cell ratio (normalised): actives lie on both sides
[12] = tested on: Aerobactin synthetase IucA (Klebsiella pneumoniae hvKP1); experiment: Biochemical IucA enzyme inhibition primary screen of the Spectrum library (AID 1346200; call rule not given here;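 note: 100% = wells without compound and 0% = wells lacking enzyme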); details: malachite green pyrophosphate, A620, at 8 µM, stronger effect = lower value
[13] = sensitizers of A549 cells to miR-34 induction, primary screen, imaging, A549 dox-inducible miR-34, nuclei and caspase counts (AID 1347080;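 active = compounds whose cell count with miR-34 switched on is under 0.7 times the count with it off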); details: A549 miR-34 inducible, Hoechst nuclei count, 48 h
[14] = survival rescue of mitochondrial mutant cells in low glucose, primary screen, MELAS cybrids, Rieske KO mouse fibroblasts, CellTiter-Glo (AID 1508586;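 active = mean z-score across replicates of 1.96 or higher in either the MELAS or the Rieske mutant cell line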;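 note: z relative to plate mean and SD of compound and empty wells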)
[15] = target: NAD(+) hydrolase SARM1 (Homo sapiens) (UniProt Q6SZW1); experiment: SARM1 TIR NADase inhibitors, cell lysate, NAD-Glo luminescence (AID 1508614;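 active = compound whose remaining NAD level is above about 45 nM, limit read from the data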;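 note: higher remaining NAD means stronger inhibition of SARM1 NADase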); details: SAM-TIR HEK293T lysate NADase, at 1 µM, stronger effect = higher value
[16] = target: Mitogen-activated protein kinase 7 (Homo sapiens) (UniProt Q13164); experiment: ERK5 transactivation activators in reporter cells, primary screen, cell-based, HTS (AID 1508626;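 active = luciferase signal above three times the same-plate solvent-only control wells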;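 note: luciferase driven by Gal4-ERK5 fusion binding five Gal4 sites before minimal TATA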); details: HeLa Gal4-ERK5 transactivation, 18 h, at 5 µM, stronger effect = higher value
[17] = viability rescue of complex I mutant cybrids, primary screen, cell-based, galactose medium, ATP luminescence (AID 1645843;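 active = z-score of at least 1.8 in each of two replicates, scored against plate mean and spread of sample wells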;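 note: positive z means more ATP and so rescue of galactose-driven cybrid death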); details: complex I mutant cybrid cells, 72 h, stronger effect = higher value
[18] = circadian clock period modulators, cell-based, LOPAC library, luminescence reporter (AID 2774; call rule not given here;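 note: values are relative to mean of DMSO wells on each plate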); details: circadian reporter cells, at 7 µM, actives lie on both sides
[19] = Cy5 fluorescence quenching or enhancement artefacts, artefact control for HCV NS3 helicase inhibitor project, biochemical, LOPAC1280 (AID 687037; call rule not given here); details: Cy5-DNA-NS3h complex fluorescence interference counterscreen
[20] = liver-stage malaria parasite growth inhibition, primary screen, cell-based, HepG2, luciferase luminescence, HepG2 viability (AID 624349; in the data active = parasite load remaining mostly below about 12%, no sharp cut-off; inactive = mostly above about 10%;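 note: 100% = mean of DMSO negative control wells on the same plate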); details: P. berghei liver stage in HepG2, luciferase luminescence, concentration not given here; parasite load remaining: stronger effect = lower value; viability: measured here: HepG2 viability without parasites
[21] = measured here: epithelial PC-3E GFP cell survival
[22] = measured here: mesenchymal TEM4-18 mCherry cell survival
[23] = measured here: total cells without miR-34 induction
[24] = MELAS cybrid survival, CellTiter-Glo 48 h, stronger effect = higher value
[25] = Rieske KO mouse fibroblast survival, CellTiter-Glo 72 h

Chain of 6-phosphogluconate dehydrogenase, decarboxylating (Homo sapiens) (P52209 whole entry, looked up): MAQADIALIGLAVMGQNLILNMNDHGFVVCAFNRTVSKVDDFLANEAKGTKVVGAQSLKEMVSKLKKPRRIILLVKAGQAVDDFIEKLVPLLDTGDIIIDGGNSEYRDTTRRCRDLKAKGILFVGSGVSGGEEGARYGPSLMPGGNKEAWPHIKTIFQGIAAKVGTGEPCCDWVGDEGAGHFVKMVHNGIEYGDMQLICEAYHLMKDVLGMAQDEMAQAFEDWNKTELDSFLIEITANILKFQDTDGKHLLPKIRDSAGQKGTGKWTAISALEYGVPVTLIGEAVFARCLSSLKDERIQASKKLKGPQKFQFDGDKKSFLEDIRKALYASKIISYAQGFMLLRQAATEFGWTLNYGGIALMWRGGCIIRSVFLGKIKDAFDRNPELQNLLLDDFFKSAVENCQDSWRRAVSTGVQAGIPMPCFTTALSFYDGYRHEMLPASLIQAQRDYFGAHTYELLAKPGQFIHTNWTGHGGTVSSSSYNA
Chain of Mitogen-activated protein kinase 7 (Homo sapiens) (Q13164 whole entry, looked up, the tested form may be a part): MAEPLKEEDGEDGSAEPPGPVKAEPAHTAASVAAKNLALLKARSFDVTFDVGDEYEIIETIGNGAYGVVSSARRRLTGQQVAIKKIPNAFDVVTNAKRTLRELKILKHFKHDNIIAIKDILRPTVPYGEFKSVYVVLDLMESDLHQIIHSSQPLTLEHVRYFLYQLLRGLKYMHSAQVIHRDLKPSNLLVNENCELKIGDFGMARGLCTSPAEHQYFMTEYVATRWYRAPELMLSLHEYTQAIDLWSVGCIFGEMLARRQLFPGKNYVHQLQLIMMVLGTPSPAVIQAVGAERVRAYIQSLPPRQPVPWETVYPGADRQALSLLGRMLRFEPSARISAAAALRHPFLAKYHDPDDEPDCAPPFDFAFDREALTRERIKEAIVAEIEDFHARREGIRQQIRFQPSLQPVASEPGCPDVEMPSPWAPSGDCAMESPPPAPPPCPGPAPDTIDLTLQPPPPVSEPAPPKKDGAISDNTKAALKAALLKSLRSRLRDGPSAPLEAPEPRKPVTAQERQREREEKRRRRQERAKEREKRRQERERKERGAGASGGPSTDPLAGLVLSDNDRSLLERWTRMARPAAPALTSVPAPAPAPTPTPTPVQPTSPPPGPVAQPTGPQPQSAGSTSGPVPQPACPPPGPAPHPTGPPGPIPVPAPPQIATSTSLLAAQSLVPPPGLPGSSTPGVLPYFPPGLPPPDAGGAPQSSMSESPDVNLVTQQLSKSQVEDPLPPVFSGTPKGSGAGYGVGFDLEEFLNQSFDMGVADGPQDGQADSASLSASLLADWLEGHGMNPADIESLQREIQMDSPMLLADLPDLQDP
Chain of NAD(+) hydrolase SARM1 (Homo sapiens) (Q6SZW1 whole entry, looked up, the tested form may be a part): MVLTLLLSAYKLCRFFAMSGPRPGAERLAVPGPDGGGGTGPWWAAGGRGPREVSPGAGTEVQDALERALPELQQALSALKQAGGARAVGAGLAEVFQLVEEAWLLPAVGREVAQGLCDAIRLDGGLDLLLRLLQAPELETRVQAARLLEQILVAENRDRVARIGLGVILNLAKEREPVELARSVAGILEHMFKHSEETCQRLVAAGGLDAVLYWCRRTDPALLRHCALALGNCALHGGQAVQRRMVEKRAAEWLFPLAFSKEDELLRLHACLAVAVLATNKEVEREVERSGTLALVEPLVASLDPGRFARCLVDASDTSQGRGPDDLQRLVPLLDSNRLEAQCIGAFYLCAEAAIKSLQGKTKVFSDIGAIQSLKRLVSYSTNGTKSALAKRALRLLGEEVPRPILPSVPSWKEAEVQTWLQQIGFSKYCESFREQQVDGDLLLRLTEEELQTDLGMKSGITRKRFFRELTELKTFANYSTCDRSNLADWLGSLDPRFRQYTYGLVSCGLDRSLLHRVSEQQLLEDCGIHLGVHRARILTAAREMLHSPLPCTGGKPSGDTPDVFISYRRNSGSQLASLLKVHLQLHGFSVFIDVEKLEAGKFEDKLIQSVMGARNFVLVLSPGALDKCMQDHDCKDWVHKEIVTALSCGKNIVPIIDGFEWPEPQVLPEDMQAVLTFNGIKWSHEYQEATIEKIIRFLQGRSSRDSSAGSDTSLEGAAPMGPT

SMILES: CN(C)[C@@H]1C(=O)C(C(N)=O)=C(O)[C@@]2(O)C(=O)C3=C(O)c4c(O)cccc4[C@@](C)(O)[C@H]3[C@H](O)[C@@H]12
- inhibition [1]: -0.04%
- nuclear beta-catenin stimulation ([2]; at 10 µM): -2.3% (inactive)
- nuclear beta-catenin stimulation ([2]; stimulation, at 2 µM): 0.1%
- insulin secretion stimulation [3]: 1.4% (inactive)
- viability decrease [4]: 38.4% (inactive)
- tube area decrease [5]: 11.7% (inactive)
- GLP1 secretion stimulation [6]: -2.9% (inactive)
- inhibition of viability [7]: 31.6% (inactive)
- viability decrease (inhibition) [8]: 62.8% (active)
- viability decrease (inhibition) [9]: 14.3% (inactive)
- inhibition [10]: -7.39% (inactive)
- red/green cell ratio (normalised) [11]: 0.97 (inactive)
- normalised cell number [11, 21]: 1.02
- normalised cell number [11, 22]: 0.99
- activity remaining [12]: 109% (inactive)
- fold change ([13]; stronger effect = lower value): 0.977 (inactive) and 0.919 (inactive) and 0.901 (inactive)
- fold change ([13]; measured here: relative caspase fold change +Dox/-Dox): 0.839 and 0.936 and 1.89
- cell count ([13]; measured here: total cells with miR-34 induction, stronger effect = lower value): 8720 and 8430 and 10800
- cell count [13, 23]: 8930 and 9170 and 12000
- z-score [14, 24]: -3.76 (inactive)
- z-score [14, 25]: -2.32
- remaining NAD [15]: 10 nM (inactive)
- luciferase signal [16]: 92 AU (inactive)
- z-score [17]: -1.4 (inactive)

SMILES: c1cc2c(c(N3CCNCC3)c1)OCCO2
- nuclear beta-catenin stimulation ([2]; at 10 µM): -1.4% (inactive)
- nuclear beta-catenin stimulation ([2]; stimulation, at 2 µM): 0.7%
- insulin secretion stimulation [3]: 1.8% (inactive)
- viability decrease [4]: -14.9% (inactive)
- tube area decrease [5]: -9.4% (inactive)
- GLP1 secretion stimulation [6]: -2.6% (inactive)
- inhibition of viability [7]: 3.6% (inactive)
- viability decrease (inhibition) [8]: 3.4% (active)
- viability decrease (inhibition) [9]: -7.5% (inactive)

SMILES: CN(C)[C@@H]1C(=O)C(C(N)=O)=C(O)[C@@]2(O)C(=O)C3=C(O)c4c(O)cccc4[C@@](C)(O)[C@H]3C[C@@H]12
- inhibition [1]: 61.6%
- nuclear beta-catenin stimulation ([2]; at 10 µM): 1% (inactive)
- nuclear beta-catenin stimulation ([2]; stimulation, at 2 µM): 1.9%
- insulin secretion stimulation [3]: 2.5% (inactive)
- viability decrease [4]: -202% (inactive)
- tube area decrease [5]: 9.8% (inactive)
- GLP1 secretion stimulation [6]: -2.8% (inactive)
- inhibition of viability [7]: 12.1% (inactive)
- viability decrease (inhibition) [8]: 43.4% (inactive)
- viability decrease (inhibition) [9]: 73.3% (active)
- inhibition [10]: -5.09% (inactive)
- red/green cell ratio (normalised) [11]: 0.98 (inactive) and 1.18 (inactive)
- normalised cell number [11, 21]: 0.93 and 1.05
- normalised cell number [11, 22]: 0.91 and 1.24
- activity remaining [12]: 92.7% (inactive)
- cell count [13, 23]: 7550 and 8910 and 10100
- z-score [14, 24]: 4.37 (active) and -3.68 (inactive) and 0.0486
- z-score [14, 25]: 0.792 and -3.53 and 2.26
- remaining NAD [15]: 10 nM (inactive)
- luciferase signal [16]: 324 AU (active)
- z-score [17]: 2.65 (active)

SMILES: Oc1c(Br)cc(Br)cc1Br
- nuclear beta-catenin stimulation ([2]; at 10 µM): -0.6% (inactive)
- nuclear beta-catenin stimulation ([2]; stimulation, at 2 µM): -0.3%
- insulin secretion stimulation [3]: -0.4% (inactive)
- viability decrease [4]: -83.3% (inactive)
- tube area decrease [5]: 10% (inactive)
- GLP1 secretion stimulation [6]: -3.7% (inactive)
- inhibition of viability [7]: -18% (inactive)
- viability decrease (inhibition) [8]: 32.1% (inactive)
- viability decrease (inhibition) [9]: 37.1% (inactive)

SMILES: Oc1ccc([C@H]2CNCc3c2ccc(O)c3O)cc1O
- nuclear beta-catenin stimulation ([2]; at 10 µM): 0.8% (inactive)
- nuclear beta-catenin stimulation ([2]; stimulation, at 2 µM): 0.2%
- insulin secretion stimulation [3]: 3.5% (inactive)
- viability decrease [4]: 86.5% (active)
- tube area decrease [5]: 13.1% (inactive)
- GLP1 secretion stimulation [6]: 23.9% (active)
- inhibition of viability [7]: 57.5% (active)
- viability decrease (inhibition) [8]: 60.8% (active)
- viability decrease (inhibition) [9]: 38.4% (inactive)

SMILES: COC(=O)C1=CCCN(C)C1
- inhibition [1]: 15.1%
- period change [18]: -0.175 h (inactive)
- fluorescence ratio (interference) [19]: 1 (inactive)
- nuclear beta-catenin stimulation ([2]; at 10 µM): 4.2% (inactive)
- nuclear beta-catenin stimulation ([2]; stimulation, at 2 µM): 2.3%
- insulin secretion stimulation [3]: -0.6% (inactive)
- viability decrease [4]: -6.9% (inactive)
- tube area decrease [5]: 25.2% (inactive)
- GLP1 secretion stimulation [6]: -0.8% (inactive)
- inhibition of viability [7]: -3.33% (inactive)
- viability decrease (inhibition) [8]: 8.4% (inactive)
- viability decrease (inhibition) [9]: -18.9% (inactive)
- inhibition [10]: -2.35% (inactive)
- red/green cell ratio (normalised) [11]: 1.16 (inactive)
- normalised cell number [11, 21]: 0.91
- normalised cell number [11, 22]: 1.07
- activity remaining [12]: 112% (inactive)
- z-score [14, 24]: -0.328 (inactive)
- z-score [14, 25]: 0.482
- remaining NAD [15]: 10 nM (inactive)
- luciferase signal [16]: 52 AU (inactive)
- z-score [17]: -0.47 (inactive)

SMILES: O=[N+]([O-])/N=C1\NCCN1Cc1ccc(Cl)nc1
- nuclear beta-catenin stimulation ([2]; at 10 µM): 0.9% (inactive)
- nuclear beta-catenin stimulation ([2]; stimulation, at 2 µM): 1.2%
- insulin secretion stimulation [3]: -1.2% (inactive)
- viability decrease [4]: -10.2% (inactive)
- tube area decrease [5]: -4.1% (inactive)
- GLP1 secretion stimulation [6]: -2% (inactive)
- inhibition of viability [7]: 9.4% (inactive)
- viability decrease (inhibition) [8]: 27.9% (inactive)
- viability decrease (inhibition) [9]: -0.3% (inactive)
- inhibition [10]: -7.9% (inactive)

SMILES: C=CCOC(Cn1ccnc1)c1ccc(Cl)cc1Cl (stereo unspecified)
- nuclear beta-catenin stimulation ([2]; at 10 µM): 4.9% (inactive)
- nuclear beta-catenin stimulation ([2]; stimulation, at 2 µM): 2.5%
- insulin secretion stimulation [3]: 6.1% (inactive)
- viability decrease [4]: -54.8% (inactive)
- tube area decrease [5]: 6.3% (inactive)
- GLP1 secretion stimulation [6]: 0.8% (inactive)
- inhibition of viability [7]: 58.1% (active)
- viability decrease (inhibition) [8]: 96.7% (active)
- viability decrease (inhibition) [9]: 30.1% (inactive)

SMILES: CN1C(=O)CCS(=O)(=O)C1c1ccc(Cl)cc1 (stereo unspecified)
- inhibition [1]: 11.3%
- period change [18]: 0.08 h (inactive)
- parasite load remaining [20]: 65% (inactive) and 73.4% (inactive)
- viability [20]: 112% and 75.6%
- fluorescence ratio (interference) [19]: 1 (inactive)
- nuclear beta-catenin stimulation ([2]; at 10 µM): 0.2% (inactive)
- nuclear beta-catenin stimulation ([2]; stimulation, at 2 µM): 3.4%
- insulin secretion stimulation [3]: 0.4% (inactive)
- viability decrease [4]: -22.1% (inactive)
- tube area decrease [5]: 3.9% (inactive)
- GLP1 secretion stimulation [6]: 3.4% (inactive)
- inhibition of viability [7]: -1.4% (inactive)
- viability decrease (inhibition) [8]: 2.8% (inactive)
- viability decrease (inhibition) [9]: -11.9% (inactive)
- inhibition [10]: -16% (inactive)
- red/green cell ratio (normalised) [11]: 1.12 (inactive)
- normalised cell number [11, 21]: 0.96
- normalised cell number [11, 22]: 1.07
- activity remaining [12]: 123% (inactive)
- z-score [14, 24]: -0.135 (inactive) and 0.131 (inactive)
- z-score [14, 25]: 0.8 and -0.00931
- remaining NAD [15]: 10 nM (inactive)
- z-score [17]: 0.35 (inactive) and 0.81 (inactive)
